Screening results from PubChem BioAssay.
Hits are enriched below; roughly 2.4% of the tested compounds scored in any of these assays.
PGK inhibitor: blocks T. brucei phosphoglycerate kinase; Potency, µM (highest dose often 57.5 µM), inactives show at the top dose activity change, negative = inhibition, usual class: inhibitors; 380,000 tested, 0.043% active; PGK/GAPDH coupled, Kinase-Glo luminescence, 60 min; P07378; AID 602233; also: % is scaled to controls: 0 for no effect and ±100 for the full control effect; nearly all actives have a fitted effect of over 60% in size
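Recombinant glycosomal PGK reaction used 1,3-bisphosphoglycerate generated in-well by GAPDH (100nM final) in 100mM TEA pH 7.6, 5mM MgCl2, 0.01% Tween-20. After 60 minutes at room temperature, ATP was read by Kinase-Glo Plus luminescence end-point.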
POLI inh: DNA polymerase iota (human) inhibition; Pol iota fluorescent replication assay, 10 min; Potency, µM (series often up to 115 µM), inactives show top-dose activity, negative = inhibition, actives largely listed as inhibitors; 390,000 tested, 1% active
Target sequence (Q9UNA4 whole entry, looked up): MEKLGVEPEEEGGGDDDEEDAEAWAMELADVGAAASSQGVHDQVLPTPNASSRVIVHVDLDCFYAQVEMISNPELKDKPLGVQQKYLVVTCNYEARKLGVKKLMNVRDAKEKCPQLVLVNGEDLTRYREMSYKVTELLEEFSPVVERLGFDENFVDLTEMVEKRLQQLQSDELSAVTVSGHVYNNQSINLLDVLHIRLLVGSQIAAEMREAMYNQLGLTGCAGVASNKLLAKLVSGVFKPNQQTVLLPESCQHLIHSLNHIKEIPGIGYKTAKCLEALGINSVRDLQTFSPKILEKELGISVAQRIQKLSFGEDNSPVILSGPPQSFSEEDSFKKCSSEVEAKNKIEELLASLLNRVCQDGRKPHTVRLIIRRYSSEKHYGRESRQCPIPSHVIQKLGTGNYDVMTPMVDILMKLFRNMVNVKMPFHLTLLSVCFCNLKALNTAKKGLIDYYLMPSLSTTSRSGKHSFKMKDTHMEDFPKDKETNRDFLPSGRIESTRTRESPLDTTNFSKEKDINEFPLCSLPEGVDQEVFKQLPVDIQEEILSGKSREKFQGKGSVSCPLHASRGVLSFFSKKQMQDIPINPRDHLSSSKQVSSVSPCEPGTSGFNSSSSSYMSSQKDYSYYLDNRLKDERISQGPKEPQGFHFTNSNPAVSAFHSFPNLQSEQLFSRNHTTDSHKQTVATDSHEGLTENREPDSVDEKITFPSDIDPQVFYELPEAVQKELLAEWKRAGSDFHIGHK
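Fluorescent replication assay read twice, at 0 min and 10 min after adding 50 nM (final) substrate. Enzyme (10 nM) and compounds were first incubated 15 min at room temperature; enzyme-free buffer wells were negative controls.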
POLH inh: blocks human DNA polymerase eta activity; Q9Y253; recombinant Pol eta, fluorescent DNA replication assay; Potency, µM (titrated, usually from 114 µM), without a hit: at the highest dose activity change, negative = inhibition, hits mostly inhibitors; 390,000 tested, 1.2% active; also: % is scaled to controls: 0 for no effect and ±100 for the full control effect
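Fluorescent replication assay: 50 nM final substrate added after a 15 min room-temperature compound preincubation with 10 nM enzyme. Signal taken at 0 min and again at 10 min.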
FEN1 inh: blocks human flap endonuclease 1; Recombinant FEN1 flap cleavage, fluorescence, 15 min; Potency, µM (titrated, usually from 114 µM), for inactives: top-dose activity change, negative = inhibition, most hits filed as inhibitors; 390,000 tested, 0.35% active; AID 588795; also: % is scaled to controls: 0 for no effect and ±100 for the full control effect; nearly all actives have a fitted effect of over 65% in size
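Nuclease activity of 10 nM FEN1 was measured after 15 min of room-temperature exposure to titrated compounds, by adding 50 nM flap substrate and reading plates at 0 and 15 min.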
POLK inh: inhibitors of human DNA polymerase kappa. Q9UBT6. purified Pol kappa, fluorescent DNA synthesis assay, 10 min. Potency, µM (doses to about 107 µM), inactives show at the highest dose activity, negative = inhibition, most hits filed as inhibitors. 400,000 tested, 0.53% active. AID 588579; also: % is scaled to controls: 0 for no effect and ±100 for the full control effect
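Here, compound and 10 nM enzyme are combined for 15 min at room temperature; adding 50 nM substrate (final) starts DNA synthesis, tracked by fluorescence at 0 and 10 min against buffer-only wells.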
Pol beta inh: DNA polymerase beta (human) inhibition; P06746; Pol beta primer extension/strand displacement, fluorescence kinetic; Potency, µM (titrated, usually from 114 µM), for inactives: at the highest dose activity change, negative = inhibition, actives largely listed as inhibitors; 340,000 tested, 1.3% active; also: % is scaled to controls: 0 for no effect and ±100 for the full control effect
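Kinetic readout of DNA synthesis with strand displacement by Pol beta. Compound and 10 nM enzyme sit 15 min at room temperature; 50 nM substrate starts the reaction, read immediately and at 10 min.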
Active calls of the source: *; i = inactive; ? = inconclusive; nt = no result given; ! = not active in a repeat; [ ] = another dose, or the depositor's remark. Calls follow the shape of the dose curve; as a rule, active = well fitted curve in the direction sought with a large enough effect; inconclusive = small, poorly fitted or top-dose-only effect, or another doubt; inactive = no such curve, though single readings can be large; an effect the other way counts as inactive or inconclusive. Potency is read from the fitted curve at half-maximal effect.

SMILES	PGK inhibitor	POLI inh	POLH inh	FEN1 inh	POLK inh	Pol beta inh
COc1cc(NS(=O)(=O)c2ccc(NC(=S)NC(=O)c3sc4ccccc4c3Cl)cc2)ncn1	5.5%	?	25.1µM*	?	-13.5%	-22.9%
CN(C)S(=O)(=O)N(CC(=O)NCCSCc1ccccc1)c1ccccc1	-20.0%	?	?	-2.7%	?	35.5µM*
Oc1cc(CNC2CCCCC2)c(O)cc1CNC1CCCCC1	-5.8%	?	?	-7.5%	79.4µM*	nt
Cc1cc(C(=O)Cn2c(CO)nc3ccccc32)c(C)n1C	2.5%	79.4µM*	-3.0%	6.2%	-25.6%	-11.2%
COc1ccc(CSCC(=O)N/N=C/c2ccc(OCC(=O)N3CCCCC3)cc2)cc1	7.6%[11.5 µM]	?	2.4%	-6.1%	-8.5%	-7.4%
CC(C)C[C@H](NC(=O)[C@@H]1CCCN1C(=O)[C@H](Cc1ccccc1)NC(=O)[C@H](C)NC(=O)[C@H](CCC(=O)O)NC(=O)[C@H](C)NC(=O)[C@H](CO)NC(=O)[C@H](CCC(=O)O)NC(=O)[C@H](CC(=O)O)NC(=O)[C@H](CCC(=O)O)NC(=O)[C@H](C)NC(=O)CNC(=O)[C@H](CC(N)=O)NC(=O)[C@@H]1CCCN1C(=O)[C@H](Cc1ccc(O)cc1)NC(=O)[C@@H](NC(=O)[C@H](CCCCN)NC(=O)[C@@H](NC(=O)[C@@H]1CCCN1C(=O)[C@@H](N)CCCNC(=N)N)C(C)C)C(C)C)C(=O)N[C@@H](CCC(=O)O)C(=O)N[C@@H](Cc1ccccc1)C(=O)O	nt	nt	nt	nt	-5.6%[12 µM]	nt
CN(C)CCCNc1nccc(N2CCN(C)CC2)n1	nt	55.6%	nt	-2.3%	0.6%	nt
C=CCn1c(SCC(=O)NC(=O)NCc2ccco2)nc2sc(CC)cc2c1=O	-15.2%	44.7µM*	11.2µM*	-9.5%	?	14.1µM*
CC1CC(C)CN(c2oc(-c3ccc(OCc4ccccc4Cl)cc3)nc2C#N)C1 (configuration not stated)	nt	0.5%	nt	-14.0%	-12.9%	nt
O=[N+]([O-])c1ccccc1/C=C/C=N/n1c(-c2cc(-c3ccccc3)n[nH]2)n[nH]c1=S	-14.8%	?	31.6µM*	?	-16.2%	10µM*
CC(CCc1ccccc1)NC(=O)Cn1ncc2c3ccccc3n(Cc3ccccc3)c2c1=O (configuration not stated)	-2.8%	0.0%	-4.3%	-8.5%	-6.2%	35.3%
CCN(CC)c1ccc(NC(=O)C2CCN(c3nnc(-n4cccc4)s3)CC2)c(C)c1	11.5%	?	1.6%	14.4%	-9.0%	25.1µM*
COc1cc(NC(=O)C(c2ccccc2)c2ccccc2)c(C(=O)O)cc1OC	-1.6%	30.7%	-13.7%	-1.9%	-8.4%	56.3%
N#C/C(=C\c1cccs1)C(=O)c1ccccc1	-4.3%	28.2µM*	-17.1%	5.1%	-11.7%	?
CC(=O)Nc1cccc(NC(=S)Nc2cccc(Cl)c2C)c1	4.0%	?	-3.4%	12.5%	-14.2%	-2.1%
Cc1cccc(N2CSC3=C(C#N)C(c4ccc(C)o4)CC(=O)N3C2)c1 (configuration not stated)	nt	nt	nt	nt	nt	5.01µM*
S=C(Nc1ccc(N2CCOCC2)cc1)Nc1ccc2nc(-c3ccco3)c(-c3ccco3)nc2c1	-3.1%	2µM*	?	-20.6%	?	2.0%
Cn1c(-c2ccccc2)c(/C=N/NC(=O)c2cccnc2)c2ccccc21	-0.3%	20.5%	-17.7%	-34.6%	-26.0%	56.2µM*
CCCn1c(=O)c2sccc2n2c(CCCC(=O)N3CCN(c4ccccc4OC)CC3)nnc12	i	21.5%	-17.3%	6.7%	-0.2%	11.5%
O=C1c2cc(Br)ccc2N(Cc2ccc(Br)cc2)S(=O)(=O)C1c1cc(Cl)c(Cl)cc1[N+](=O)[O-] (configuration not stated)	-9.6%	?	22.4µM*	?	?	nt
COc1ccccc1-n1c(C)cc(/C=C2\C(=N)N3N=C(CC(=O)N4CCOCC4)SC3=NC2=O)c1C	-1.3%	14.0%	-1.7%	19.9%	0.1%	21.6%
Cc1ccc(N2CC(C(=O)Nc3nnc(SCCC4OCCO4)s3)CC2=O)cc1 (configuration not stated)	-5.8%	34.8%	?	4.2%	-11.1%	5.7%
CCOCCCNC(=O)c1ccc(Cn2c(=S)[nH]c3c([nH]c4ccc(OC)cc43)c2=O)cc1	-3.4%	-20.1%	-7.7%	15.2%	-8.5%	-17.5%
NC(C(=O)O)C(O)c1ccc(O)c(O)c1 (configuration not stated)	nt	nt	nt	nt	0.238µM*	nt
COc1ccc2c(C)cc(SCC(=O)c3ccc4c(c3)OCO4)nc2c1	-0.7%	-15.9%[58.9 µM]	-13.8%	7.9%	-6.3%	50.1µM*
SMILES	PGK inhibitor	POLI inh	POLH inh	FEN1 inh	POLK inh	Pol beta inh
Cc1ccccc1-c1noc(-c2ccc(NCc3ccco3)c([N+](=O)[O-])c2)n1	0.0%	2.1%	-12.6%	13.0%	-14.3%	8.6%
NC(=O)c1ccsc1NC(=O)COC(=O)c1ccc(Cl)c(N)c1	i	?	22.4µM*	0.5%	-28.8%	nt
O=C(CSc1ccc(Cl)cc1)Nc1ccc(-c2nc3ccccc3[nH]2)cc1	-6.8%	-44.1%	?	-15.9%	-16.3%	31.6µM*
O=C(Cc1cccs1)Nc1ccc(-c2nnn(CC(=O)N3CCOCC3)n2)cc1	-8.5%	0.5%	-0.8%	6.1%	-1.5%	17.8µM*
COCCCN=C(c1ccco1)n1c(=S)nc(-c2ccco2)n(CCCOC)c1=S	nt	20µM*	-4.6%	-5.1%	?	35.5µM*
COc1ccc(-c2cc(=O)c3c(C)cc(O)cc3o2)cc1	-20.9%	20µM*	?	?	?	nt
Cc1cc(-c2nnc(SCC(=O)c3ccc(Cl)cc3)o2)no1	-0.3%	22.0%	-0.1%	3.0%	-16.5%	-13.3%
COc1ccc(-c2cc(C(F)(F)F)n3nc(C(=O)O)c(Cl)c3n2)cc1OC	-8.5%	36.1%	-21.0%	-6.1%	-4.0%	-4.5%
CCOc1cccc(C(=O)N/N=C/c2ccoc2)c1	-3.2%	-5.1%	-16.5%	18.6%	-14.7%	?
Cc1cc(SCC(=O)Nc2ccc(F)cc2F)nc(=O)[nH]1	-4.9%	?	?	16.7%	-12.2%[60.1 µM]	15.8µM*
C=CCc1ccccc1OCCSc1nc(-c2ccccc2F)nc2cc(=O)[nH]n12	-16.8%	?	?	-6.3%	-38.8%	10µM*
Cc1ccc(NC(=O)CSc2nnc(CNC(=O)c3ccco3)n2C)cc1C	-1.8%	30.8%	-20.3%	4.3%	-2.0%	nt
O=C(CN1CCN(c2ccccc2F)CC1)NC(=O)NCc1ccco1	-3.8%	?	-10.8%	0.4%	?	31.6µM*
Cc1cc2c(c(C)c1Cl)C(c1ccc3c(c1)OCO3)CC(O)(c1ccccc1)O2 (configuration not stated)	nt	-16.0%	nt	-5.6%	-10.2%	nt
CCN(CC)CCCOc1cc2nc(N3CCCN(C)CC3)nc(NC3CCN(C)CC3)c2cc1OC	nt	?	nt	25.1µM*	-14.1%	nt
O=C(O)COn1c(-c2ccccc2)nc2ccc(Cl)cc21	-6.3%	14.7%	-13.5%	-0.5%	-9.0%	-2.4%
